Data: ChEMBL document CHEMBL3433997, “St. Jude Leishmania screening dataset” (2016)

Assays:
Format in all cases: functional
[1] = target: Solute carrier family 2, facilitated glucose transporter member 1 (Homo sapiens) (UniProt P11166); assay: ST_JUDE_LEISH: Cytotoxicity at 2uM final concentration against transgenic Leishmania Mexicana promastigotes LmGLUT1 that are glucose transport deficient and complemented with the human glucose transporter GLUT1. Activity is measured by DNA content using SYBR green in vitro
[2] = target: Hexose transporter 1 (Plasmodium falciparum) (UniProt O97467); assay: ST_JUDE_LEISH: Cytotoxicity at 2uM final concentration against transgenic Leishmania Mexicana promastigotes LmPfHT that are glucose transport deficient and complemented with the Plasmodium falciparum hexose transporter. Activity is measured by DNA content using SYBR green in vitro
[3] = target: Glucose transporter (Leishmania mexicana) (UniProt O61059); assay: ST_JUDE_LEISH: Cytotoxicity at 2uM final concentration against transgenic Leishmania Mexicana promastigotes LmGT2 that are glucose transport deficient and complemented with the L. Mexicana glucose transporter 2. Activity is measured by DNA content using SYBR green in vitro

Chain of Solute carrier family 2, facilitated glucose transporter member 1 (Homo sapiens) (P11166 whole entry): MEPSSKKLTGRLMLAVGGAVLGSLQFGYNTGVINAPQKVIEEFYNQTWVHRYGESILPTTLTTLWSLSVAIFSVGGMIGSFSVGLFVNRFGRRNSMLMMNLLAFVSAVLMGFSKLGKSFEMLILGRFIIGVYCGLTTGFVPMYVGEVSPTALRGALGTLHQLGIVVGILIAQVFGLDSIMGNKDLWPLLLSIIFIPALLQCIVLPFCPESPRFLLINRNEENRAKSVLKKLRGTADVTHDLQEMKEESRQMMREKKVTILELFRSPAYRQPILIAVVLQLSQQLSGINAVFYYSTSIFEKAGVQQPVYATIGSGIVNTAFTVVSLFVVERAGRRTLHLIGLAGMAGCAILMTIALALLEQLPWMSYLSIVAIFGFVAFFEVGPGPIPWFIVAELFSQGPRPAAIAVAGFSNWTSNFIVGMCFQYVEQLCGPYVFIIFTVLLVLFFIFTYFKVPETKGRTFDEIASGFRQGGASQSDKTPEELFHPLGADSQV

SMILES | inhibition [1] | inhibition [2] | inhibition [3]
CC(C)CNC(=O)c1cncc(-c2ccc(CNC3Cc4ccccc4C3)cc2)c1 | -0.34% | 1.58% | -0.51%
O=S(=O)(Nc1cccc(CCN2CCC(N3CCCCC3)CC2)c1)c1ccccc1C(F)(F)F | 1.15% | 0.31% | -2.06%
C=CCNc1cc(-c2ccccn2)nc(-c2ccccn2)n1 | 31.9% | 9.08% | 6.05%
Cc1cc(N)c2cc(NC(=O)c3cc4ccccc4s3)ccc2n1 | -0.05% | -1.3% | -0.52%
CC1(C)N=C(N)N=C(N)N1OCCCOc1cc(Cl)c(Cl)cc1Cl | 3.4% | 4.05% | 2.71%
COc1cccc(C(=O)NCc2cccs2)c1Oc1ccccc1 | 13.2% | 12.2% | 11%
O=C(Nc1cccnc1)c1cn(-c2ccccc2)nc1-c1cccs1 | 3.18% | 1.81% | -1.31%
CN(C)Cc1cccc(-c2ccc(NC(=O)c3ccc4c(=O)n(Cc5cnn(C)c5)cnc4c3)cc2)c1 | 1.78% | 2.88% | 4.86%
CN1CCN(Cc2cccc(-c3ccc4c(Nc5ccc(Oc6cccnc6)cc5)ccnc4c3)c2)CC1 | 4.73% | 5.64% | 4.34%
O=C(O)CCSSc1cccc[n+]1[O-] | 29.9% | 48.3% | 3.25%
CCOC(=O)c1ccc(NC(=O)Nc2cccc(-c3cccc(-c4nc5ccccc5[nH]4)c3)c2)cc1 | 10.4% | 7.84% | 8.27%
CCCC/C=C(\Cl)c1ccc(O)c2c1C[C@H]1C[C@H]3[C@H](N(C)C)C(O)=C(C(N)=O)C(=O)[C@@]3(O)C(O)=C1C2=O | -0.21% | -1.57% | 0.16%
O=C(Nc1cc(Oc2ccc(O)cc2)cc([N+](=O)[O-])c1)c1cc(-c2ccc(F)cc2)no1 | 2.24% | -1.36% | 1.6%
N=C(N)c1ccc2[nH]c(-c3cc4cc(C(=N)N)ccc4o3)cc2c1 | 2.26% | 2.36% | 1.58%
COc1cc(NC(=O)/C=C/c2cccc3ccoc23)ccc1OCCN(C(C)C)C(C)C | 9.36% | 3.8% | 1.81%
CCN(CC)CCN(Cc1ccc(-c2ccc(Br)cc2)cc1)C(=O)Cn1c(CCc2cccc(F)c2F)nc(=O)c2ccccc21 | 2.2% | 3.29% | 6.05%
O=c1ccc2ccc(F)c3c2n1CC3CN1CCC(NCc2cccc(-c3cccs3)c2)CC1 (configuration not stated) | 6.55% | 8.34% | -6.19%

SMILES | inhibition [1] | inhibition [2] | inhibition [3]
C=C[C@]1(C)C[C@@H](OC(=O)c2cncn(COC)c2=O)[C@]2(C)[C@H](C)CC[C@]3(CCC(=O)[C@H]32)[C@@H](C)[C@@H]1O | -0.03% | -0.92% | 0.15%
Cc1nc(-c2ccccc2)nc(N2CCN(C(=O)c3ccco3)CC2)c1Cc1ccccc1F | 7.73% | 9.03% | 7.76%
c1ccc(-c2csc(Nc3nc4cc5c(cc4s3)OCO5)n2)nc1 | 0.62% | 0.83% | -1.72%
Cc1ccc2[nH]c(/C=C/c3cccc4cc[nH]c34)nc2c1 | 4.9% | 4.05% | 0.48%
COc1cc(C=C(C2=NC(=O)CS2)c2nc3cccnc3n2C)ccc1O | 5.2% | 5.56% | 4.82%
CC[C@H](C)CNC(=O)c1cncc(-c2cccc(CNC3Cc4ccccc4C3)c2)c1 | -0.1% | 0.31% | -1.15%
CC(=O)Nc1ncc(C(=O)Nc2cccc(-c3cccc(-c4nc5cccc(C)c5[nH]4)c3)c2)s1 | 3.02% | 2.86% | 2.45%
Oc1ccccc1CN(CCCN(Cc1ccccn1)Cc1ccccc1O)Cc1ccccn1 | 4.2% | 3.15% | 4.96%
Cc1ccc(-c2nc(NC(=O)Nc3ccc(C(F)(F)F)cc3)sc2C)cc1Cl | 5.17% | 1.68% | 1.54%
COc1cc(CCON2C(N)=NC(N)=NC2(C)C)cc(OC)c1OC | 2.34% | 0.73% | 1.04%
C=CCc1cc(Br)ccc1OCCCOc1c(C)nc(N)nc1N | 73.6% | 76% | 57%
O=C(O)C1Cc2c([nH]c3ccccc23)C(c2ccc(Cl)cc2Cl)N1 (configuration not stated) | 3.99% | 2.22% | 4.37%
OCCN1CCN(C(=S)Nc2ccccc2)CC1 | 4.19% | 3.14% | 3.02%
Cc1cnc(Nc2ccccc2)nc1N[C@@H](CCCN)C(=O)Nc1ccccc1 | -1.01% | -0.2% | -0.3%
Nc1nc(N)c2cc3ccc(OCc4ccccc4)cc3nc2n1 | 12.2% | 9.05% | 6.89%
C(=NN=c1cc[nH]c2ccccc12)c1ccncc1 | 3.99% | 4.32% | 3.95%
CCN(CC)CC(O)c1cc(-c2ccc(OC)cc2)nc2cc(Cl)ccc12 (configuration not stated) | 6.97% | 5.08% | 7.55%
